Measured values as given in PubChem BioAssay AID1030 (National Center for Advancing Translational Sciences (NCATS), 2008).
About 16,000 (7.3%) of roughly 220,000 compounds were called active. Where a call stands in place of a potency, no number is given. About 25% were inconclusive and are not listed. The call rests on the fitted dose curve; in most records, active means well fitted inhibition curve with a large enough effect (not every such curve was filed as active); inconclusive means small, poorly fitted or top-dose-only effect, or another doubt; inactive means no such curve, though single readings can be large or run the other way. Many of the other results were omitted from the sample, so actives are more common in it than they were.

The compounds below were run against Aldehyde dehydrogenase 1A1 (Homo sapiens) (UniProt P00352) (assay: qHTS Assay for Inhibitors of Aldehyde Dehydrogenase 1 (ALDH1A1)). Conditions: Purified ALDH1A1, NADH fluorescence, propionaldehyde substrate; series mostly up to 75.3 µM.
Chain of Aldehyde dehydrogenase 1A1 (Homo sapiens) (P00352 whole entry, looked up): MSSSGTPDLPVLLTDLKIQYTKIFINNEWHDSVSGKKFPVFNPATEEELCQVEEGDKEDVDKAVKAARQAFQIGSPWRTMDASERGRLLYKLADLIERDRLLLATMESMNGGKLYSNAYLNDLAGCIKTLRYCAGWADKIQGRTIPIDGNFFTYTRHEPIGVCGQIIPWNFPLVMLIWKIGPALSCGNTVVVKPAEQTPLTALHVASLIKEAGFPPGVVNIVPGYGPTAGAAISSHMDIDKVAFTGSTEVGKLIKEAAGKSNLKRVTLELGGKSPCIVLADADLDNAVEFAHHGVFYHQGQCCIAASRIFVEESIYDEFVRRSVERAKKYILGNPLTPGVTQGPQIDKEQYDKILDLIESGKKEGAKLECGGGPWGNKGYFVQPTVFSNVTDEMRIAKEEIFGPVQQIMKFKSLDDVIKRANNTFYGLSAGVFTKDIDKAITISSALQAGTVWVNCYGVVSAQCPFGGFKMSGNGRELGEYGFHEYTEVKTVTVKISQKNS
Potency means the concentration at half of the fitted maximal effect.

| SMILES | Potency |
| --- | --- |
| COC(=O)c1ccc(NC(=O)CSc2nnc(CNc3ccc(OC)cc3)n2C)cc1 | 28.2 µM (active) |
| N#Cc1ccc(CSc2nnc(-c3ccccn3)n2-c2ccc(Cl)cc2)cc1 | inactive |
| Cn1nccc1NC(=O)CC(CC(=O)O)c1ccccc1 (centres undefined) | inactive |
| O=c1oc(/C=C/c2ccccc2)nc2ccccc12 | inactive |
| CCc1cc2cc(OC)ccc2nc1SCC(=O)Nc1cc(OC)c(OC)cc1C(=O)O | inactive |
| O=C1C=C(c2ccccc2)CCC1 | inactive |
| Cc1ncn(C23CC4CC(CC(O)(C4)C2)C3)n1 | inactive |
| CCN(CC)CCN1C(=O)C(=O)/C(=C(/O)c2ccc(OC)c(OC)c2)C1c1ccccn1 (centres undefined) | 28.2 µM (active) |
| Cc1ccc(NC(=S)NCCN2CCOCC2)cc1 | inactive |
| Cn1nc(-c2ccccc2)c(CO)c1Sc1ccccc1 | inactive |
| CCOC(=O)C1(Cc2cccc(OC)c2)CCN(C(C)CC(C)(C)O)CC1 (centres undefined) | 3.55 µM (active) |
| OC(c1nnc(-c2ccccc2)o1)c1cccs1 (centres undefined) | inactive |
| Cc1ccccc1C(=O)N1CCC(C(=O)Nc2ccc(S(=O)(=O)N(C)C(C)C)cc2)CC1 | 12.6 µM (active) |
| COc1cccc(C2c3[nH]c4ccccc4c3CCN2Cc2cccc(C)n2)c1 (centres undefined) | inactive |
| CSc1ccc(CNCCN2CCOCC2)cc1 | inactive |
| O=C(Nc1ccccc1C(F)(F)F)c1cc(-c2ccc(O)cc2)on1 | inactive |
| C/C(=N\NC(=O)c1cccnc1)c1ccc(-n2ccnc2)cc1 | inactive |
| COc1ccc(CCn2ccc(O)c(Cc3ccc(Cl)cc3Cl)c2=O)cc1OC | inactive |
| NNC(=O)c1cnn(-c2ccccc2)c1C(F)(F)F | 11.2 µM (active) |
| CCCCNc1nc2c(c(=O)[nH]c(=O)n2C)n1CCOc1ccccc1 | inactive |
| CC(=O)c1ccccc1NC(=O)CC1(CC(=O)O)CCCCC1 | inactive |
| CCN(CC)S(=O)(=O)c1ccc(N(C)Cc2cccc(OC)c2OC)nc1 | inactive |
| O=C(Cc1ccc(Br)cc1)N1CCN(c2ccccn2)CC1 | inactive |
| CC(C)(C)n1nc2c(c1NC(=O)c1cc3ccccc3o1)CSC2 | inactive |
| O=C(NCc1nnc(SCC(=O)N2CCC(Cc3ccccc3)CC2)o1)c1ccco1 | 14.1 µM (active) |
| O=C(c1cccc(S(=O)(=O)N2CCOCC2)c1)N1CCOCC1 | inactive |
| CCCCN(C)CCNC(=O)CSCc1ccc(C)cc1 | inactive |

| SMILES | Potency |
| --- | --- |
| O=C(/C=C/c1ccc(Cl)c([N+](=O)[O-])c1)c1cccnc1 | inactive |
| O=C(COc1ccccc1)NCc1ccc2c(c1)OCO2 | inactive |
| Cc1ccccc1C(=O)OC1OC(=O)C(Cl)=C1Nc1ccccc1 (centres undefined) | inactive |
| CN(C)CCCSc1ccccc1NC(=O)/C=C/c1ccccc1 | inactive |
| CCC(=O)Nc1ccc2c(c1)nc(CCN1CCN(C)CC1)n2C | inactive |
| CCc1nc(C)cn1S(=O)(=O)c1cc([N+](=O)[O-])ccc1Cl | 7.94 µM (active) |
| CCC1S/C(=N/N=C/c2ccco2)NC1=O (centres undefined) | inactive |
| CN(Cc1ccc2nsnc2c1)Cc1nc(Cc2cccc(F)c2)no1 | inactive |
| CC(C)(C)c1cc(C(=O)N/N=C/c2ccc([N+](=O)[O-])s2)n[nH]1 | inactive |
| Cc1cccc(N2CCC(NCc3c(C(=O)N4CCCCC4)nc4c(C)cccn34)CC2)c1 | inactive |
| Cc1cnc(NC(=O)CSc2nnc(-c3ccc(Cl)cc3Cl)n2N)s1 | 20 µM (active) |
| CC(C)N(Cc1nc(-c2ccc3c(c2)OCO3)no1)CC1CCC(=O)N1 (centres undefined) | inactive |
| CS(=O)(=O)N1CCN(c2ccc(C(=O)NC3C4CC5CC(C4)CC3C5)cc2[N+](=O)[O-])CC1 (centres undefined) | 14.1 µM (active) |
| CCN(CC)CCN1C(=O)C(=O)/C(=C(/O)c2ccccc2)C1c1ccccc1F (centres undefined) | inactive |
| c1ccc2sc(NN=C3CCCC3)nc2c1 | inactive |
| COc1ccc(Cc2nnc(NC(=O)c3cc(OC)c(OC)c(OC)c3)s2)cc1OC | inactive |
| COC(=O)c1cn(C(=O)c2ccc(Cl)cc2)c2ccccc12 | inactive |
| CCOC(=O)Cc1cc(=O)[nH]c(=O)[nH]1 | inactive |
| NCCC(=O)c1ccccc1N | inactive |
| Cn1ccc(NC(=O)Nc2ccc(Cl)cc2)n1 | inactive |
| Cc1cccc(C)c1OCC(=O)NC(Cc1c[nH]c2ccccc12)C(=O)O (centres undefined) | inactive |
| C=C(C)C(=O)c1ccc(F)cc1 | inactive |
| O=C(COC(=O)CC1CC2CCC1C2)NC(=O)NC1CCCC1 (centres undefined) | inactive |
| CC(=O)c1ccc(NC(=O)CSC(=S)N2CCCC2)cc1 | inactive |
| Cc1ccccc1OC(=O)Cn1c(C(F)(F)F)nc2ccccc21 | inactive |
| O=C1CC(c2c(F)cccc2Cl)C(n2cncn2)C(O)=C1C1NCCc2ccccc21 (centres undefined) | inactive |
| CCN(CC)CCNC(=O)c1sc2ncn(CC(=O)Nc3ccc(C)c(Cl)c3)c(=O)c2c1C | inactive |
